Laboratory results from PubChem BioAssay (NCATS).
Inconclusive results are not listed. A call without a number means that no potency is given here. Active and inactive are the calls of the source. Calls follow the shape of the dose curve; as a rule, active = well fitted cell-killing curve with a large enough effect; inconclusive = small, poorly fitted or top-dose-only effect; inactive = flat fitted curve, though single readings scatter.

Assay: Cell Viability - LYMP2-010 (AID 981); also: nearly all actives have a fitted effect of over 55% in size
Settings: LYMP2-010 lymphoblastoid cell viability, qHTS; series mostly up to 92.2 µM
Excerpt: NIH Chemical Genomics Center [NCGC]
NIH Molecular Libraries Screening Centers Network [MLSCN]
National Institutes of Environmental Health Sciences [NIEHS]
National Toxicology Program [NTP]
We have developed a 1536-well cell-based assay for quantitative high throughput screening (qHTS) against a number of cell lines to determine in vitro cytotoxicity of small molecules. This particular assay uses a human lymphoblastoid cell line (LYMP2-010) purchased from Coriell Institute for Medical Research.
NCGC Assay Protocol Summary:
The CellTiter-Glo luminescent cell viability assay (Promega) is a homogeneous method to measure the number of viable cells in culture. The end point readout of this assay is based on quantitation of intracellular ATP, an indicator of metabolic activity, using the luciferase reaction. Luciferase catalyzes the oxidation of beetle Luciferin to oxyluciferin and light in the presence of ATP. The luminescent signal is proportional to amount of ATP present.
Using the CellTiter-Glo luminescent cell viability assay, the amount of cellular ATP was measured in the lymphoblastoid cell line with complete culture medium following compound treatment for 24 hours. The assay was performed in opaque white Kalypsys 1536-well plates. In the screen, tetraoctylammonium bromide was used as positive control. Library compounds were measured for their ability to cause acute toxicity in the cell line, as reflected by a decrease in intracellular ATP levels, in a concentration-dependent manner. […] AC50 values were determined from concentration-response data modeled with the standard Hill equation.
qHTS protocol for CellTiter Glo lymphoblastoid cellular assay
[Step] [Parameter] [Value] [Description]
1. Reagent; 5 uL; 2500 lymphoblastoid cells/well
2. Time; 5 hr; 37 C incubation
4. Controls; 23 nL; Tetraoctylammonium bromide 6.4pM to 92 uM
5. Time; 24 hr; 37 C incubation
6. Reagent; 5 uL; CellTiter Glo reagent
7. Time; 30 min; Room Temperature
8. Detection; Luminescence; Viewlux plate reader
Keywords: cell viability, cytotoxicity, lymphoblastoid cell line, luminescence, NTPHTS, NTPHTS_NCGC, NIEHS, DSSTox, MLSMR, MLSCN, NIH Roadmap, qHTS, NCGC
Potency is read from the fitted curve at half-maximal effect.

SMILES | Potency
Nc1ccc(Cc2ccc(N)c(Cl)c2)cc1Cl | inactive
CCOP(=S)(OCC)SCCSCC | inactive
CCN(CC)CCO | inactive
ClCc1ccccc1 | inactive
CC(=O)CCC(C)=O | inactive
CC(C)[C@]12CC(=O)[C@H](C)[C@H]1C2 | inactive
CCOS(C)(=O)=O | inactive
Oc1cc(Cl)c(Cl)c(Cl)c1Cl | inactive
c1ccc(Nc2ccc(Nc3ccccc3)cc2)cc1 | inactive
CCNCC | inactive
CC(C)(C)c1ccccc1O | inactive
OCCBr | inactive
O=[N+]([O-])c1c(Cl)c(Cl)c(Cl)c(Cl)c1Cl | inactive
Cc1ccc([N+](=O)[O-])cc1 | inactive
CN(C)C(=O)Nc1ccc(Cl)cc1 | inactive
CCCN(CCC)c1c([N+](=O)[O-])cc(C(F)(F)F)cc1[N+](=O)[O-] | inactive
CCBr | inactive
CCCCC(=O)Cl | inactive
c1ccc(P(c2ccccc2)c2ccccc2)cc1 | inactive
C=CC=O | inactive

SMILES | Potency
O=C(O)C(Cl)Br (stereo not given) | inactive
Brc1cccc(-c2ccccc2)c1 | inactive
C/C=C/CC#N | inactive
O=C(Cl)c1ccccc1F | inactive
Cl/C=C/Cl | inactive
CN(C)c1ccccc1 | inactive
Cc1ccc(N=C=O)cc1N=C=O | inactive
c1ccoc1 | inactive
O=Cc1ccc2c(c1)OCO2 | inactive
CCCCCCCCCCCCCl | inactive
C=CCBr | inactive
ClCC(Cl)CCl | inactive
CCC/C=N/O | inactive
CCCCC(CC)COC(=O)c1ccc(C(=O)OCC(CC)CCCC)c(C(=O)OCC(CC)CCCC)c1 (stereo not given) | inactive
N#CC(Br)Br | 50.1 µM (active)
CC(C)[N+](=O)[O-] | inactive
C=COC(C)=O | inactive
c1ccc(OCC2CO2)cc1 (stereo not given) | inactive
CCN(N=O)C(N)=O | inactive
Cc1ccccc1[N+](=O)[O-] | inactive
